# Source: PubChem BioAssay (Tox21)
# “And” between values parts separate entries of the source, which are not always exact repeats. Equal values may be shown once. Results filed as inconclusive are left out. Where a call stands in place of a potency, no number is given. The source made the active and inactive calls. Calls follow the shape of the dose curve; as a rule, active = well fitted cell-killing curve with a large enough effect in the repeat runs; inconclusive = weak or mixed curves, or effect the other way; inactive = no such curve, though single readings can be large or run the other way.
# Assay: qHTS assay for identifying genotoxic compounds that show differential cytotoxicity against isogenic chicken DT40 cell lines with known DNA damage response pathways - wild type cell line (AID 743012); also: nearly all actives have a fitted effect of over 60% in size
# Conditions: DT40 wild type chicken cells viability, CellTiter-Glo, 40 h; series mostly up to 68.4 µM
# Excerpt: U.S. Tox21 Program National Center for Advancing Translational Sciences [NCATS] NIH Chemical Genomics Center [NCGC] U.S. Environmental Protection Agency [EPA] National Institutes of Environmental Health Sciences [NIEHS] National Toxicology Program [NTP] U.S. Food and Drug Administration [FDA] Tox21 Assay Overview: DNA repair pathways play a critical role in cellular homeostasis by repairing DNA damage induced by endogenous processes and xenobiotics. Isogenic chicken DT40 cell lines deficient in different DNA repair pathways can be used to identify genotoxic compounds and aid in characterizing the nature of the DNA damage induced. Two DNA repair-deficient cell lines with disrupted genes, Rad54/Ku70 or Rev3, were used to screen the Tox21 10K compound library. Possible genotoxicity was based on the presence of a significant increase in cytotoxicity in one or more of the DNA repair-deficient cell lines compared to that observed in the parental DNA repair-proficient cell line. CellTiter Glo viability assay (Promega, Madison, WI) was used to measure cell viability in these cells after compound treatment. This assay includes the data from the wild type cell line.
# Tox21 Assay Protocol Summary: 300 DT40 wild type cells in 5 uL/well were dispensed into white, solid-bottom 1536-well plates using a Multidrop Combi (ThermoFisher Scientific, Waltham, MA) dispenser. After the assay plates were incubated at 37 C/5% CO2 for approximately 0.5 hour, 23 nL of compounds dissolved in DMSO, positive controls or DMSO only was transferred into the assay plate by a pintool work station (Kalypsys, San Diego, CA). The assay plates were incubated at 37 C/5% CO2 for 40 hours. After 5 uL per well of CellTiter-Glo reagent was added into each well of the assay plates, the plates were incubated for 30 min at room temperature and the luminescence intensity of the plates was measured using a ViewLux (PerkinElmer, Shelton, CT) plate reader.
# Potency is read from the fitted curve at half-maximal effect.
row,Compound,Potency
1,COc1ccc(C(c2ccc(OC)cc2)C(Cl)(Cl)Cl)cc1,19.2 µM (active)
2,C[N+]1([O-])[C@@H]2CC(OC(=O)[C@H](CO)c3ccccc3)C[C@H]1[C@@H]1O[C@@H]12 (stereo not given in full),inactive
3,F/C(COc1ccc2c(c1)[nH]c1ccccc12)=C1/CN2CCC1CC2,5.96 µM (active)
4,CC(N)Cc1ccc(O)cc1 (stereo not given),inactive
5,C#CC(C)(O)CC (stereo not given),inactive
6,Clc1ccc(C(Cn2ccnc2)OCc2csc3c(Cl)cccc23)c(Cl)c1 (stereo not given),12.7 µM (active)
7,COc1ccc2c3c1O[C@H]1C(=O)CC[C@H]4[C@@H](C2)N(C)CC[C@]314,inactive
8,CCCCCc1cc(O)c2c(c1)OC(C)(C)[C@@H]1CCC(C)=C[C@@H]21,9.44 µM (active)
9,CNC(C)C(O)c1ccc(O)cc1 (stereo not given),inactive
10,C[C@]12CC[C@H](O)C[C@H]1CC[C@@H]1[C@@H]2CC[C@]2(C)[C@@H](c3ccc(=O)oc3)C[C@H]3O[C@]132,7.5 µM (active)
11,COC(=O)[C@@H]1[C@H]2CC[C@@H](C[C@H]1OC(=O)c1ccccc1)N2C,inactive
12,O=C(OCCN1CCCCC1)C(O)(c1ccccc1)c1ccccc1,inactive
13,C[C@]12CCC(=O)C[C@@H]1CC[C@@H]1[C@@H]2CC[C@@]2(C)[C@H]1CC[C@]2(C)O,inactive
14,OCC(c1ccc(Cl)cc1)c1ccc(Cl)cc1,13.7 µM (active)
15,C[C@@H](CO)NC(=O)[C@@H]1C=C2c3cccc4[nH]cc(c34)C[C@H]2N(C)C1,inactive
16,O=C1C=C2C=C[C@@H]3C[C@@]2(O1)[C@H]1CCCCN31,7.5 µM (active)
17,Oc1cc[c]([Hg][Cl])cc1,422 nM (active) and 596 nM (active)
18,C[N+]1(C)[C@@H]2CC[C@H]1CC(OC(=O)c1c[nH]c3ccccc13)C2 (stereo not given in full),inactive
19,Oc1ccc2c3c1O[C@H]1[C@@H](O)C=C[C@H]4[C@H](C2)NCC[C@@]341,inactive
20,CN[C@@H](C)Cc1ccccc1,inactive

row,Compound,Potency
1,C[N+]1(C)CCCCC1COC(=O)C(O)(c1ccccc1)c1ccccc1 (stereo not given),inactive
2,COc1ccc(OC)c(C[C@H](C)N)c1,inactive
3,c1ccc(C2(c3ccccc3)CC2C2=NCCN2)cc1 (stereo not given),inactive
4,CC(C)[C@H]1C(=O)N2CCC[C@H]2[C@]2(O)O[C@](NC(=O)[C@@H]3C[C@@H]4c5cccc6[nH]cc(c56)C[C@H]4N(C)C3)(C(C)C)C(=O)N12,29.8 µM (active)
5,CN=C1CN(O)C(c2ccccc2)=c2cc(Cl)ccc2=N1,inactive
6,CC(=O)OCC(=O)[C@H]1CC[C@H]2[C@@H]3CC[C@H]4C[C@H](O)CC[C@]4(C)[C@H]3C(=O)C[C@]12C,inactive
7,CC(C)NC(C)Cc1ccc(I)cc1 (stereo not given),26.6 µM (active)
8,O=C(Nc1ccccc1-c1ccc(Cl)cc1)c1cccnc1Cl,57.8 µM (active)
9,OC[C@@H](O)[C@H]1O[C@@H]2O[C@@H](C(Cl)(Cl)Cl)O[C@@H]2[C@H]1O,inactive
10,CNC1(c2ccccc2Cl)CCCCC1=O (stereo not given),inactive
11,CC(=O)[C@@]1(O)CC[C@H]2[C@@H]3CCC4=CC(=O)CC[C@]4(C)C3(F)[C@@H](O)C[C@@]21C (stereo not given in full),inactive
12,O=C1CCO1,inactive
13,c1ccccc1,inactive
14,C[C@@H]1[C@H]2Cc3ccc(O)cc3[C@]1(C)CCN2C,89.3 µM (active)
15,COC(=O)[C@H]1[C@@H](OC(=O)c2ccccc2)C[C@@H]2CC[C@H]1N2C,inactive
16,C[C@]12CC[C@H]3[C@@H](CCC4=C(Cl)C(=O)CC[C@@]43C)[C@@H]1CC[C@@H]2O,16.8 µM (active)
17,C[C@H]1CC[C@]2(NC1)O[C@H]1C[C@H]3[C@@H]4CC[C@H]5C[C@@H](O[C@@H]6O[C@H](CO)[C@H](O[C@@H]7O[C@H](CO)[C@@H](O)[C@H](O[C@@H]8OC[C@@H](O)[C@H](O)[C@H]8O)[C@H]7O[C@@H]7O[C@H](CO)[C@@H](O)[C@H](O)[C@H]7O)[C@H](O)[C@H]6O)CC[C@]5(C)[C@H]4CC[C@]3(C)[C@H]1[C@@H]2C,1.88 µM (active)
18,CC(=O)OO,inactive
19,O=C1OC2(c3cc(Br)c(O)cc3Oc3c2cc(Br)c(O)[c]3[Hg])c2ccccc21 (stereo not given),10.1 µM (active)
20,CC(C)(O)[C@@H]1[C@H]2OC(=O)[C@@H]1[C@]1(O)C[C@H]3O[C@]34C(=O)O[C@H]2[C@]14C,inactive
